Results filed as inconclusive are left out. Calls of active or inactive are those of the source. Calls follow the shape of the dose curve; as a rule, active = well fitted inhibition curve with a large enough effect; inconclusive = small, poorly fitted or top-dose-only effect; inactive = flat fitted curve, though single readings scatter.

For 24 molecules, Potency results are on record in PubChem BioAssay (NCATS).

Common to all, as to assay: qHTS profiling for inhibitors of Plasmodium falciparum proliferation (AID 504749); also: nearly all actives have a fitted effect of over 60% in size
Common to all, as to settings: P. falciparum in erythrocytes, SYBR Green DNA, 72 h; series mostly up to 28.7 µM
For orientation: In qHTS, concentration-response curves come from the screen itself.

One assay concerns CP238. In a few lines:
(§1)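 P. falciparum-infected erythrocytes (0.3% parasitemia, 2.5% hematocrit) incubated with compound 72 h at 37 C, 5% CO2. Parasite DNA detected by SYBR Green after lysis, overnight at room temperature; normalised to 0.29 uM artemisinin and DMSO.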

In another assay the test system is CP247. In a few lines: as §1
The next assay deals with CP250. In a few lines: as §1
In another assay the test system is CP252. In a few lines:
as §1

The test system of a further assay is CP256. In a few lines: as §1
In a further assay the test system is CP260. In a few lines: as §1
Another assay deals with CP262. The procedure, abridged:
as §1

For a further assay, the system named is CP265. In a few lines: as §1
Another assay has as its system CP266. In a few lines: as §1
For a further assay, the system named is CP268. The procedure, abridged: as §1
Potency is read from the fitted curve at half-maximal effect.

As for `O=c1cc[nH]c(=O)[nH]1`, the Potency entry in the assay with CP238, in the assay with CP247, in the assay on CP250, in the assay on CP252, in the assay with CP256 and with CP260 was “inactive” in each case. Also, the Potency result with CP262, in the assay with CP265, in the assay with CP266 and with CP268 was “inactive” in each case.
Take `O=C(O)CN1C(=O)c2cccc3cccc(c23)C1=O`: the Potency entry in the assay on CP238, in the assay on CP247, in the assay on CP250, in the assay with CP252, with CP256 and in the assay with CP260 was “inactive” throughout. Moreover, the Potency result in the assay with CP262, with CP265, in the assay with CP266 and with CP268 was “inactive” in each case.
On to `CCCCCCCCCCCCOS(=O)(=O)O`, for which the Potency result in the assay on CP238, in the assay with CP247, in the assay on CP250, in the assay with CP252, in the assay with CP256 and in the assay with CP260 was “inactive” each time. For the same molecule, the Potency result in the assay with CP262, with CP265, in the assay with CP266 and with CP268 was “inactive” in each case.
On to `O=C(O)c1ccccn1`, for which the Potency result with CP238, in the assay on CP247, in the assay on CP250, in the assay on CP252, in the assay on CP256 and with CP260 was “inactive” throughout. Moreover, the Potency entry in the assay on CP262, in the assay on CP265, in the assay with CP266 and in the assay on CP268 was “inactive” throughout.
On to `O=C(O)c1ccccc1O`, for which the Potency entry in the assay with CP238, in the assay with CP247, in the assay on CP250, in the assay on CP252, in the assay with CP256 and in the assay on CP260 was “inactive” each time. Further, the Potency entry with CP262, with CP265, with CP266 and in the assay on CP268 was “inactive” in each case.
For `Nc1ccc(S(=O)(=O)Nc2ccccc2)cc1`, the Potency entry in the assay with CP238, with CP247, with CP250, with CP252, in the assay on CP256 and with CP260 was “inactive” each time. Further, the Potency result in the assay with CP262, with CP265, with CP266 and with CP268 was “inactive” throughout.
Turning to `COc1ccc2c(c1)C(=O)N(CCc1ccc(S(=O)(=O)NC(=O)NC3CCCCC3)cc1)C(=O)C2(C)C`, the Potency entry with CP238, in the assay with CP247, in the assay with CP250, with CP252, with CP256 and in the assay with CP260 was “inactive” throughout. Further, the Potency result in the assay with CP262, in the assay with CP265, in the assay on CP266 and in the assay on CP268 was “inactive” throughout.
With `O=C(O)c1ccccc1-c1ccc(C(F)(F)F)cc1`, the Potency result in the assay on CP238, in the assay with CP247, in the assay with CP250, in the assay with CP252, in the assay on CP256 and in the assay with CP260 was “inactive” each time. Further, the Potency result with CP262, in the assay with CP265, in the assay on CP266 and in the assay with CP268 was “inactive” in each case.
For `C[C@@H]1CN(c2c(F)c(F)c3c(=O)c(C(=O)O)cn(C4CC4)c3c2F)C[C@H](C)N1`, the Potency result in the assay on CP238, in the assay on CP247, with CP250, in the assay with CP252, in the assay with CP256 and in the assay with CP260 was “inactive” in each case. The Potency entry with CP262, with CP265, with CP266 and in the assay with CP268 was “inactive” each time.
`CCOC(=O)c1ccc(O)cc1`: the Potency entry in the assay with CP238, in the assay with CP247, with CP250, in the assay with CP252, in the assay on CP256 and with CP260 was “inactive” throughout. Moreover, the Potency result in the assay with CP262, in the assay with CP265, in the assay on CP266 and with CP268 was “inactive” each time.
As for `NCCNCCNCCNCCN`, the Potency entry in the assay with CP238, in the assay with CP247, in the assay with CP250, with CP252, in the assay with CP256 and with CP260 was “inactive” each time. For the same molecule, the Potency result in the assay with CP262, in the assay with CP265, with CP266 and with CP268 was “inactive” each time.
With `Cc1c(Cl)cccc1Nc1ccccc1C(=O)O`, the Potency entry in the assay on CP238, in the assay with CP247, in the assay on CP250, in the assay on CP252, with CP256 and with CP260 was “inactive” throughout. The Potency entry in the assay with CP262, with CP265, in the assay on CP266 and with CP268 was “inactive” each time.
Regarding `NS(=O)(=O)c1cc2c(cc1Cl)NC(CSCc1ccccc1)=NS2(=O)=O`, the Potency entry in the assay with CP238, with CP247, in the assay on CP250, in the assay on CP252, with CP256 and in the assay with CP260 was “inactive” each time. For the same molecule, the Potency result in the assay with CP262, with CP265, in the assay on CP266 and in the assay on CP268 was “inactive” each time.
`O=C1O[C@H]([C@@H](O)CO)C(O)=C1O`: the Potency result with CP238, with CP247, with CP250, with CP252, with CP256 and in the assay on CP260 was “inactive” each time. For the same molecule, the Potency result in the assay on CP262, with CP265, with CP266 and in the assay with CP268 was “inactive” throughout.
Consider `CCCCOc1cc(C(=O)OCCN(CC)CC)ccc1N`, for which the Potency entry with CP238, in the assay on CP247, in the assay with CP250, in the assay on CP252, in the assay on CP256 and in the assay on CP260 was “inactive” throughout. Further, the Potency entry in the assay on CP262, in the assay with CP265, with CP266 and in the assay with CP268 was “inactive” each time.
Turning to `CCC(=O)Nc1ccc(O)cc1`, the Potency entry with CP238, with CP247, in the assay on CP250, with CP252, with CP256 and with CP260 was “inactive” in each case. The Potency entry with CP262, in the assay with CP265, in the assay with CP266 and in the assay on CP268 was “inactive” in each case.
`CCCn1cnc2c1c(=O)n(CCCCC(C)=O)c(=O)n2C`: the Potency entry in the assay on CP238, in the assay with CP247, in the assay on CP250, with CP252, in the assay on CP256 and in the assay with CP260 was “inactive” throughout. The Potency result in the assay with CP262, with CP265, in the assay with CP266 and in the assay with CP268 was “inactive” each time.
For the molecule `Oc1cccc(O)c1`, the Potency entry in the assay on CP238, in the assay on CP247, with CP250, in the assay with CP252, in the assay with CP256 and in the assay on CP260 was “inactive” each time. Further, the Potency entry with CP262, in the assay on CP265, in the assay on CP266 and in the assay with CP268 was “inactive” each time.
As for `COc1ccc(Cl)cc1C(=O)NCCc1ccc(S(=O)(=O)NC(=O)NC2CCCCC2)cc1`, the Potency entry in the assay with CP238, in the assay on CP247, with CP250, in the assay on CP252, in the assay with CP256 and in the assay with CP260 was “inactive” each time. The Potency entry with CP262, in the assay with CP265, with CP266 and in the assay on CP268 was “inactive” each time.
`NCCNCCNCCN`: the Potency entry in the assay with CP238, in the assay on CP247, in the assay with CP250, with CP252, in the assay on CP256 and in the assay on CP260 was “inactive” in each case. Moreover, the Potency entry in the assay on CP262, with CP265, in the assay on CP266 and with CP268 was “inactive” in each case.
As for `O=c1cc(CO)occ1O`, the Potency result with CP238, with CP247, in the assay with CP250, in the assay on CP252, in the assay on CP256 and in the assay on CP260 was “inactive” throughout. Also, the Potency result in the assay with CP262, in the assay with CP265, with CP266 and in the assay with CP268 was “inactive” throughout.
With `CCCCCCCCCCCCCCCCCCOCC(O)CO` (stereo unspecified), the Potency result in the assay with CP238, with CP247, with CP250, with CP252, with CP256 and in the assay with CP260 was “inactive” in each case. The Potency entry in the assay on CP262, in the assay on CP265, with CP266 and with CP268 was “inactive” in each case.
On to `CCN(CC)CCNC(=O)c1c(C)[nH]c(/C=C2\C(=O)Nc3ccc(F)cc32)c1C`, for which the Potency was 7.94 µM (active) in the assay on CP238; 10 µM (active) in the assay with CP247; 14.1 µM (active) with CP250; 7.94 µM (active) in the assay with CP252; 11.2 µM (active) in the assay with CP256; 7.08 µM (active) in the assay with CP260.
For the molecule `C[C@H](N)[C@H](O)c1cccc(O)c1`, the Potency entry in the assay on CP238, in the assay with CP247, with CP250, in the assay with CP252, in the assay on CP256 and with CP260 was “inactive” throughout. In addition, the Potency result with CP262, in the assay with CP265, in the assay with CP266 and with CP268 was “inactive” throughout.
